Experiment [1] is described as follows: liver-stage malaria parasite load reduction – cell-based, known kinase inhibitor set, luminescence, hepatoma host viability (AID 624392).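 Also: infected cells incubated roughly two days before readout.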 The conditions noted are these: Plasmodium liver stage in hepatoma cells, luciferase luminescence, concentration not given here; liver cell % of control: measured here: host liver cell viability; parasite % of control: stronger effect = lower value.

Experiment [2] in a line: altered dexamethasone sensitivity, NF-kB reporter, cell-based, luciferase, IL-1B stimulus (AID 624486).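 As to percent of negative control (+Dex): 100% = mean signal of vehicle control wells on the plate.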 The conditions noted are these: IL-1B + dexamethasone, luminescence; percent of negative control (+Dex): actives lie on both sides, concentration not given here; z-score: measured here: IL-1B alone, no Dex.
Experiment [3] has as its target Cellular tumor antigen p53 (Homo sapiens) (UniProt P04637). Description: GFP-p53 level modulators in HPV16+ cells – imaging, known kinase inhibitor set, EGFP/DsRed ratio (AID 1053116).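 Also: cells exposed to compounds for 24 h at 37 °C before reading.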 The conditions noted are these: GFP-p53 stability, stronger effect = higher value; EGFP object count: measured here: GFP-p53 positive objects count.
Experiment [4] in a line: inducers of IRF3 signaling, differentiated THP-1 – cell-based, PMA-stimulated THP-1, luminescence (AID 1053176). The conditions noted are these: PMA-differentiated THP-1, IRF3 reporter luminescence; stronger effect = higher value.
Experiment [5] in a line: C. elegans survival during P. aeruginosa infection – whole organism (AID 651566).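 Also: tested at 14 µM; sign flipped so higher z means a lower ratio.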 The conditions noted are these: C. elegans killed by P. aeruginosa, survival ratio.
Experiment [6] is described as follows: pro-inflammatory signaling induction in mouse macrophages – cell-based, murine, luminescence (AID 652131). The conditions noted are these: murine macrophage pro-inflammatory reporter, stronger effect = higher value.
Experiment [7] is described as follows: MELAS cybrid and Rieske KO viability enhancers – cell-based, MELAS cybrids, Rieske KO mouse fibroblasts, CellTiter-Glo, primary screen (AID 1508586;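 active = mean z-score across replicates of 1.96 or higher in either the MELAS or the Rieske mutant cell line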;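 also: z relative to plate mean and SD of compound and empty wells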). The conditions noted are these: low glucose. (Cellular ATP, detected with luciferase, serves as a proxy for viable cell number.)

Active and inactive are the calls of the source. Unless noted, no rule for the calls is given here.

Chain of Cellular tumor antigen p53 (Homo sapiens) (P04637 whole entry, looked up): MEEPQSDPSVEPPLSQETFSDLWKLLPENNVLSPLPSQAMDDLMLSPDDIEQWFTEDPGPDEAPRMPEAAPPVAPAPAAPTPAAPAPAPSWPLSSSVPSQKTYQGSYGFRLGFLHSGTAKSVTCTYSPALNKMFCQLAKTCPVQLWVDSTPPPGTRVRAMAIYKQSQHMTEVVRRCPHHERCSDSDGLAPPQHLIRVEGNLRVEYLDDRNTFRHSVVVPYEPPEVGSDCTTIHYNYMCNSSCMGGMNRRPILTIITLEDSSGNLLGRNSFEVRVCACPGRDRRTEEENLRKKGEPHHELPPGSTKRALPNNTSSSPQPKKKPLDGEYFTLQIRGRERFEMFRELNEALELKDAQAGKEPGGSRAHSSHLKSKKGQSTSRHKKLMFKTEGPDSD

On to `Cn1cc(C2=C(c3cccc([N+](=O)[O-])c3)C(=O)NC2=O)c2ccccc21`, for which, in experiment [1], the liver cell % of control amounted to 86.9% and the parasite % of control is 3.57% (inactive). Moreover, in experiment [2], the percent of negative control (+Dex) was 106% (inactive) and the z-score was -2.63. Moreover, in experiment [3], the EGFP object count came to 14 and the EGFP/DsRed ratio is 0.255 (inactive). Moreover, in experiment [4], the fraction signal is 0.0015 (inactive).
For `COc1cccc(C(=O)c2sc(Nc3ccc(N4CCN(C(C)C)CC4)cc3)nc2N)c1`, in experiment [1], the liver cell % of control was 86.7% and the parasite % of control is 389% (inactive). In addition, in experiment [2], the percent of negative control (+Dex) was 112% (inactive) and the z-score came to 1.07. Also, in experiment [3], the EGFP object count is 2.5 and the EGFP/DsRed ratio was 0.139 (inactive). Further, the fraction signal in experiment [4] was -0.02 (inactive).
As to `CNCC1CCn2c(c(C3=C(c4cn(C)c5ccccc45)C(=O)NC3=O)c3ccccc32)C1` (centres undefined), in experiment [1], the liver cell % of control is 101% and the parasite % of control is 45.7% (inactive). Besides, in experiment [2], the percent of negative control (+Dex) was 94.5% (inactive) and the z-score was -0.52. In experiment [3], the EGFP object count is 1 and the EGFP/DsRed ratio was 0.0128 (inactive). Besides, the fraction signal in experiment [4] was -0.0115 (inactive).
For the molecule `COc1ccc(O)c(C(=O)c2ccc(C(=O)O[C@H]3CCCNC[C@@H]3NC(=O)c3ccncc3)cc2)c1F`, in experiment [1], the liver cell % of control came out at 113% and the parasite % of control is 109% (inactive). In experiment [2], the percent of negative control (+Dex) is 62% (active) and the z-score is -1.53. Also, in experiment [3], the EGFP object count was 15.5 and the EGFP/DsRed ratio was 0.253 (inactive). In experiment [4], the fraction signal was 0.001 (inactive).
Turning to `O=C1NC(=NCCc2ccccc2F)SC1=Cc1ccc2ncccc2c1`, in experiment [1], the liver cell % of control turned out to be 108% and the parasite % of control was 44.4% (inactive). Also, in experiment [2], the percent of negative control (+Dex) is 99% (inactive) and the z-score came to 0.18. For the same molecule, in experiment [3], the EGFP object count was determined as 12.5 and the EGFP/DsRed ratio was 0.349 (inactive). Besides, in experiment [4], the fraction signal is -0.0025 (inactive).
For `Cn1cc(C2=C(Oc3ccccc3)C(=O)NC2=O)c2ccccc21`, in experiment [1], the liver cell % of control came out at 109% and the parasite % of control is 43% (inactive). Moreover, in experiment [2], the percent of negative control (+Dex) was 102% (inactive) and the z-score was 0.18. For the same molecule, in experiment [3], the EGFP object count came out at 41 and the EGFP/DsRed ratio was 0.339 (inactive). Moreover, in experiment [4], the fraction signal was -0.0005 (inactive).
Take `COc1cccc(C2=C(c3cn(C)c4ccc(Cl)cc34)C(=O)NC2=O)c1`: in experiment [1], the liver cell % of control came to 197% and the parasite % of control is 11.6% (inactive). Also, in experiment [2], the percent of negative control (+Dex) is 139% (inactive) and the z-score is 0.245. Moreover, in experiment [3], the EGFP object count amounted to 13.5 and the EGFP/DsRed ratio was 0.277 (inactive). Besides, in experiment [4], the fraction signal is -0.0075 (inactive).
Consider `Cn1cc(C2=C(c3cn(CCO)c4ccccc34)C(=O)NC2=O)c2ccccc21`, for which, in experiment [1], the liver cell % of control came out at 89.7% and the parasite % of control was 54.6% (inactive). In addition, in experiment [2], the percent of negative control (+Dex) was 124% (inactive) and the z-score was -1.11. In experiment [3], the EGFP object count worked out at 25 and the EGFP/DsRed ratio was 0.285 (inactive). Besides, the fraction signal in experiment [4] is -0.0245 (inactive).
For the molecule `Nc1c(C(=O)c2cccc(CCCN3CCOCC3)c2)cnn1-c1ccc(F)cc1`, in experiment [1], the liver cell % of control is 97.8% and the parasite % of control is 48.1% (inactive). In experiment [2], the percent of negative control (+Dex) was 109% (inactive) and the z-score was 1.09. For the same molecule, in experiment [3], the EGFP object count was 6 and the EGFP/DsRed ratio was 0.339 (inactive). Further, the fraction signal in experiment [4] is -0.005 (inactive).
Consider `CC(C)(C)c1ccc(Oc2nccc(-c3c(-c4ccc(F)cc4)ncn3C3CCNCC3)n2)cc1`, for which the liver cell % of control in experiment [1] is 81.4%. In addition, in experiment [1], the parasite % of control was 76.7% (inactive). Moreover, the percent of negative control (+Dex) in experiment [2] was 106% (inactive). The z-score was 0.75 in experiment [2]; 0.215 (inactive) in experiment [5]; -0.618 (inactive) in experiment [6]; -0.424 (inactive) in experiment [7] (MELAS cybrid survival, CellTiter-Glo 48 h, stronger effect = higher value); 0.0471 in experiment [7] (Rieske KO mouse fibroblast survival, CellTiter-Glo 72 h). Besides, the fraction signal in experiment [4] was 0 (inactive).
For `Cc1[nH]nc2c1N=C(c1ccccc1F)c1cc(C#N)ccc1N2`, in experiment [1], the liver cell % of control came out at 96.8% and the parasite % of control was 68.4% (inactive). Further, in experiment [2], the percent of negative control (+Dex) is 157% (active) and the z-score worked out at 0.015. For the same molecule, in experiment [3], the EGFP object count is 99.5 and the EGFP/DsRed ratio is 0.814 (active). Also, in experiment [4], the fraction signal was 0.0055 (inactive).

(Values after PubChem BioAssay.)
